Source: PubChem BioAssay (NCATS)
Results filed as inconclusive are left out. Where a call stands in place of a potency, no number is given. Activity calls are given as the source filed them. Calls follow the shape of the dose curve; as a rule, active = well fitted cell-killing curve with a large enough effect; inconclusive = small, poorly fitted or top-dose-only effect, or effect the other way; inactive = flat fitted curve, though single readings scatter.
Potency is read from the fitted curve at half-maximal effect.

These molecules were tested on CAOV3 (assay: Primary qHTS to identify gynecologic anti-cancer compounds using libraries of approved drugs and bioactive compounds (AID 1345084; also: nearly all actives have a fitted effect of over 55% in size)). Settings: Gynecologic cancer cell panel viability, ATPlite luminescence, 48 h; series mostly up to 57.5 µM.
Excerpt: National Center for Advancing Translational Sciences [NCATS] Assay Overview: Chemotherapeutic drug responses vary from cancer to cancer and from patient to patient. These variations could be caused by a number of factors including patient genomic background, tumor mutations, tumor heterogeneity, and aspects of drug treatment. Chemotherapeutic drug resistance is also a common issue and can lead to ineffective treatment and patient death. Here we have profiled the cell killing effects of thousands of compounds to characterize the responses in three gynecological cancers, identify cancer-selective compounds, and understand the diversity of responses to these compounds from pan-cancer suppressors to single cell line selective compounds. In this assay, we screened a 7,914 compound drug library that included approved drug and bioactive compounds in six ovarian, three cervical, and […] placental cancer cell lines using the ATPlite assay for cell viability. […] The cervical cancer cell lines included HeLa, Ca Ski, and C-33 A. The placental cancer cell lines included JEG-3. HEK 293T cells were used as the control cell line to determine the selectivity index. ATPlite is a luminescence based assay reliant on the conversion of a luciferase substrate to light in the presence of ATP. As a cytotoxic compound will suppress growth and decrease the number of cells, the concentration of ATP will decrease, and less light signal will be detected in the well.
Assay Protocol Summary: 1,000 cells in 4 uL of media were dispensed into white, solid bottom 1536-well plates using a Multidrop Combi (Thermo Scientific). The Assay plates were incubated for 16 hours at 37 C with 5% CO2 in assay plates, followed by the addition of 23 nL of DMSO or drug dissolved in DMSO. Each compound was assayed in five concentrations (0.092, 0.46, 2.3, 11.5, and 57.5 uM), using the automated Wako 1536 Pin Tool workstation and incubated at 37 C with 5% CO2 48 hours. 4 uL of ATPlite, the ATP monitoring reagent, was then added to the each well of the assay plates using the Multidrop Combi reagent dispenser followed by incubation for 15 minutes at room temperature. The resulting luminescence was measured using the ViewLux plate reader.
For `CC(C)[C@H](CO)Nc1nc(Nc2ccc(C(=O)O)c(Cl)c2)c2ncn(C(C)C)c2n1`, the Potency was “inactive”. In the case of `COCCOc1nc(-c2ccc(Cl)c(Cl)c2)n(-c2ccc(NC(=O)CCl)cc2)n1`, the Potency is reported as 28.2 µM (active). With `CS(=O)(=O)N(Cc1ccco1)CC(O)Cn1c2ccccc2c2ccccc21` (stereo not given) the Potency was “inactive”. In the case of `CC(C)NCC(O)COc1cccc2[nH]ccc12` (stereo not given), the Potency is reported as “inactive”. For `CN1C[C@H]2c3ccccc3Oc3ccc(Cl)cc3[C@@H]2C1`, the Potency was “inactive”. With `Cc1ccccc1C(C(=O)NC1CCCCC1)N(C(=O)Cn1ccnc1C)c1cccc(F)c1` (stereo not given) the Potency was “inactive”. `COc1ccc(Cc2ccc(NC(N)=O)cc2)cc1-c1cccc(Cl)c1` was tested, and the Potency was “inactive”. `CCn1cc(C(=O)O)c(=O)c2ccc(C)nc21` was tested, and the Potency was “inactive”. `C[C@@H](O)[C@H]1C(=O)N2C(C(=O)O)=C(S[C@@H]3CN[C@H](C(=O)N(C)C)C3)[C@H](C)[C@H]12` was tested, and the Potency was “inactive”. With `CCOC(=O)C1=C(N)Oc2ccc(Br)cc2C1C(C#N)C(=O)OCC` (stereo not given) the Potency was “inactive”. `CC(C)OC(=O)C(C)(C)Oc1ccc(C(=O)c2ccc(Cl)cc2)cc1` was tested, and the Potency was “inactive”. `O=c1[nH]cnc2c1ncn2[C@H]1CC[C@@H](CO)O1` was tested, and the Potency was “inactive”. In the case of `CN(C)c1cc(NC(=O)CNC(C)(C)C)c(O)c2c1C[C@@H]1C[C@H]3[C@H](N(C)C)C(=O)C(C(N)=O)=C(O)[C@@]3(O)C(=O)C1=C2O`, the Potency is reported as “inactive”. `COc1ccc2c(Oc3ccc(NC(=O)c4c(C)n(CC(C)(C)O)n(-c5ccccc5)c4=O)nc3)ccnc2c1` was tested, and the Potency was “inactive”. In the case of `O=C(NC1CCOCC1)c1ccc(-c2cc(-c3cn[nH]c3-c3ccccn3)ccn2)cc1`, the Potency is reported as “inactive”. In the case of `CCN(CC)CCOC(=O)c1ccc(N)cc1`, the Potency is reported as “inactive”. In the case of `NCCS`, the Potency is reported as “inactive”. With `O=C1NCC2(CCN(CCc3ccccc3)CC2)O1` the Potency was “inactive”. `CO[C@H]1C=CO[C@@]2(C)Oc3c(C)c(O)c4c(O)c(c5c(c4c3C2=O)NC2(CCN(CC(C)C)CC2)N=5)=NC(=O)C(C)=CC=C[C@H](C)[C@H](O)[C@@H](C)[C@@H](O)[C@@H](C)[C@H](OC(C)=O)[C@H]1C` was tested, and the Potency was “inactive”. For `O=C(CCN1CCN(C(=O)OCc2cc(Cl)cc(Cl)c2)CC1)c1ccc2[nH]c(=O)oc2c1`, the Potency was “inactive”. In the case of `COC(=O)[C@@H]1[C@H]2C[C@H]3c4[nH]c5ccccc5c4CCN3C[C@@H]2CC[C@@H]1O`, the Potency is reported as “inactive”. For `COc1ccc2cccc(CCNC(C)=O)c2c1`, the Potency was “inactive”. With `Cc1c(NC(=O)c2ccc(C(C)(C)C)cc2)cccc1-c1cn(C)c(=O)c(Nc2ccc(C(=O)N3CCOCC3)cc2)n1` the Potency was “inactive”. `CC(C)C(=O)Nc1ncc(-c2cc(C(F)F)nn2-c2c(Cl)cccc2Cl)s1` was tested, and the Potency was “inactive”. `CCCCC1C(=O)N(c2ccccc2)N(c2ccccc2)C1=O` was tested, and the Potency was “inactive”. For `CN(C)CCC(c1ccccc1)c1ccccn1` (stereo not given), the Potency was “inactive”. For `NC(N)=Nc1nc(CSCC/C(N)=N/S(N)(=O)=O)cs1`, the Potency was “inactive”. For `COC[C@@H](c1ccc(C(F)(F)F)cc1)N1CCN(C2(C)CCN(C(=O)c3c(C)ncnc3C)CC2)C[C@H]1C`, the Potency was “inactive”. With `Cc1ccc(Nc2cc(-c3cccc(N4C(=O)c5ccccc5C4=O)c3)ncn2)cc1NS(C)(=O)=O` the Potency was “inactive”. For `OC[C@@H](O)[C@H](O)[C@H](O)[C@@H](O)CO`, the Potency was “inactive”. For `O=C(O)Cc1cccc2ccccc12`, the Potency was “inactive”. For `Cc1cccc(Nc2nc(-c3ccncc3)cs2)c1`, the Potency was “inactive”. With `COc1cc2ncnc(-n3nc(-c4ccccn4)nc3N)c2cc1OC` the Potency was “inactive”. With `COc1ccc(C2CC(c3ccccc3)=NN2c2ccc(S(N)(=O)=O)cc2)cc1` (stereo not given) the Potency was “inactive”. `COCCOC(=O)C1=C(C)NC2=C(C(=O)CC(c3ccccc3OC)C2)C1c1cccc(O)c1` (stereo not given) was tested, and the Potency was “inactive”. In the case of `Cc1cccc(C)c1OCC(C)N` (stereo not given), the Potency is reported as “inactive”. With `CN(C)Cc1ccc(-c2nc3cccc4c3n2CCNC4=O)cc1` the Potency was “inactive”. With `COc1ccc2cc(-c3nc(-c4ccc(S(C)=O)cc4)[nH]c3-c3ccncc3)ccc2c1` (stereo not given) the Potency was “inactive”. `CC(=O)c1ccc(S(=O)(=O)NC(=O)NC2CCCCC2)cc1` was tested, and the Potency was “inactive”. With `CNC(=O)c1ccc2cc(C3(O)CCn4cncc43)ccc2c1` (stereo not given) the Potency was “inactive”.
